Data on 24 molecules can be found in PubChem BioAssay (NCATS).

Records with an inconclusive call do not appear. Values without a mark were called inactive. Active and inactive are the calls of the source. The call rests on the fitted dose curve; in most records, active means well fitted curve in the direction sought with a large enough effect; inconclusive means small, poorly fitted or top-dose-only effect, or another doubt; inactive means no such curve, though single readings can be large; an effect the other way counts as inactive or inconclusive.

For test [1], the target named is Cellular tumor antigen p53 (Homo sapiens) (UniProt P04637). The experiment in a line: Primary qHTS for small molecule compounds that upregulate eGFP-tagged delta133p53alpha (in N-terminal) cells. (AID 2060322). Further: nearly all actives have a fitted effect of over 75% in size. Further: potency means the concentration at half of the fitted maximal effect.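 On activation: series mostly up to about 56 µM; 0% = DMSO vehicle and 100% = reference activator.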 The conditions noted are these: NCI-H358 eGFP-delta133p53alpha fluorescence, 24 h; activation: active compounds read high. An outline of the steps:
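NCI-H358 cells pre-induced 24 h with 10 ng/ml doxycycline to express N-terminal eGFP-delta133p53alpha, then dosed 24 h at 37C without doxycycline; fixed, Hoechst-stained, GFP intensity by laser scanning cytometry, normalized to DMSO (0%) and 57.5 uM 5-azacytidine (100%).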
(qHTS replaces the single test concentration by a dilution series.)

Test [2] concerns the target Aldehyde dehydrogenase, mitochondrial (Homo sapiens) (UniProt P05091). The experiment in a line: qHTS for Inhibitors of the Aldehyde Dehydrogenase Family (ALDH2) Primary screen (AID 2061308).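 Further: plate controls were vehicle for no effect and reference inhibitor for full effect; nearly all actives have a fitted effect of over 55% in size.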
The target in test [3] is Retinaldehyde dehydrogenase 3 (Homo sapiens) (UniProt P47895). The experiment in a line: qHTS for Inhibitors of the Aldehyde Dehydrogenase Family (ALDH1A3) Primary screen (AID 2061315).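 Further: plate controls were DMSO vehicle for no effect and reference inhibitor for full effect.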

Sequence of Cellular tumor antigen p53 (Homo sapiens) (P04637 whole entry, looked up): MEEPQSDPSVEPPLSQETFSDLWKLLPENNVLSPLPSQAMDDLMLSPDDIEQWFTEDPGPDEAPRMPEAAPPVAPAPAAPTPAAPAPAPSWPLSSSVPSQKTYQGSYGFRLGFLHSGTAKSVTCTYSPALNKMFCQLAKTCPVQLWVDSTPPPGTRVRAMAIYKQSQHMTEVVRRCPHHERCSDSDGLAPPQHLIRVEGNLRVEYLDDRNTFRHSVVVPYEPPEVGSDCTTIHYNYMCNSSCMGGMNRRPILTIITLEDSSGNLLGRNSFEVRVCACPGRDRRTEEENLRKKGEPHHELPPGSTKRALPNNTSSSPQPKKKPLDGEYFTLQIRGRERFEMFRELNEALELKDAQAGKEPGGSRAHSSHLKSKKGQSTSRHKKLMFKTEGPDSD

On to `CCOC(=O)C1=Cc2ccc(C(F)(F)C(F)(F)F)cc2N=C(N)C1`, for which, in test [1], the activation was -1.79%. Also, the Potency result in test [2] and in test [3] was “inactive” throughout.

Turning to `COC(=O)C1=CO[C@@H](O[C@@H]2O[C@H](CO)[C@@H](O)[C@H](O)[C@H]2O)[C@@H]2[C@@H](C(=O)OC)[C@@H](O)C(O)[C@H]12` (some centres not stated), the activation in test [1] is -19.8%. The Potency entry in test [2] and in test [3] was “inactive” each time.

As for `CC(C)=CCC[C@](C)(O[C@@H]1O[C@H](CO[C@@H]2O[C@H](CO)[C@@H](O)[C@H](O)[C@H]2O)[C@@H](O)[C@H](O)[C@H]1O)C1CC[C@]2(C)[C@@H]1[C@H](O)CC1[C@@]3(C)CC[C@H](O[C@@H]4O[C@H](CO)[C@@H](O)[C@H](O)[C@H]4O[C@@H]4O[C@H](CO)[C@@H](O)[C@H](O)[C@H]4O)C(C)(C)[C@@H]3CC[C@]12C` (some centres not stated), the activation in test [1] is -6.25%. Further, the Potency entry in test [2] and in test [3] was “inactive” throughout.

On to `CCOc1ccc(-n2c(C(C)N(Cc3cccnc3)C(=O)Cc3ccc(F)c(C(F)(F)F)c3)nc3ncccc3c2=O)cc1` (configuration not stated), for which the Potency in test [1] is 19 µM (active). In addition, the Potency result in test [2] and in test [3] was “inactive” in each case.

With `COC(=O)[C@@]1(C)CC[C@]2(C(=O)O[C@@H]3O[C@H](CO)[C@@H](O)[C@H](O)[C@H]3O)CC[C@]3(C)C(=CCC4[C@@]5(C)CC[C@H](O[C@@H]6O[C@H](C(=O)O)[C@@H](O)[C@H](O)[C@H]6O)C(C)(C)C5CC[C@]43C)[C@@H]2C1` (some centres not stated), the activation in test [1] is -16.8%. Besides, the Potency result in test [2] and in test [3] was “inactive” in each case.

Regarding `O=C(C[C@@H]1C(C(=O)O)=CO[C@@H](O[C@@H]2O[C@H](CO)[C@@H](O)[C@H](O)[C@H]2O)/C1=C\CO)OCCc1ccc(O)cc1`, in test [1], the activation was 1.53%. In addition, the Potency result in test [2] and in test [3] was “inactive” in each case.

As for `O=C1NC2CCCCN2C12CCN(CCCN1c3ccccc3CCc3ccc(Cl)cc31)CC2` (configuration not stated), the Potency in test [1] is 13.5 µM (active). The Potency result in test [2] and in test [3] was “inactive” each time.

Regarding `C=C1CC[C@@H]2[C@](C)(CC[C@H](O)[C@@]2(C)CCC=C(C)C)[C@@H]1Cc1c[nH]c2ccccc12`, the activation in test [1] is -21.4%. In addition, the Potency entry in test [2] and in test [3] was “inactive” in each case.

On to `COC(=O)CCc1cc2ccoc2c(OC)c1O[C@@H]1O[C@H](CO)[C@@H](O)[C@H](O)[C@H]1O`, for which the activation in test [1] was -27.7%. The Potency result in test [2] and in test [3] was “inactive” in each case.

`C=C1CC2C3(C)C=CC(=O)OC(C)(C)C3CC(OC(C)=O)C2(C)C2C(=O)OC(C)C(=O)C12C` (configuration not stated): the activation in test [1] is 15.3%. Besides, the Potency result in test [2] and in test [3] was “inactive” each time.

With `C[C@@H]1O[C@@H](OC[C@H]2O[C@@H](OCC3CCC4CC3C4(C)C)[C@H](O)[C@@H](O)[C@@H]2O)[C@H](O)[C@H](O)[C@H]1O` (some centres not stated), the activation in test [1] was 16.1%. In addition, the Potency entry in test [2] and in test [3] was “inactive” in each case.

Regarding `N=c1nc2n(cc1F)C1OC(CO)C(O)C1O2` (configuration not stated), in test [1], the activation was 0.333%. Besides, the Potency entry in test [2] and in test [3] was “inactive” in each case.

In the case of `CC(=O)OCC1=CCC2C(C)(C)CCCC2(C)C12CCC(C)(CC(=O)O)O2` (configuration not stated), the activation in test [1] was 25.9%. In addition, the Potency result in test [2] and in test [3] was “inactive” each time.

On to `CC12CC34CC(O)C5C(CO)(CO)CC(=O)CC5(C)C3CC1C2C4` (configuration not stated), for which, in test [1], the activation was 5.34%. Besides, the Potency result in test [2] and in test [3] was “inactive” in each case.

In the case of `CC(C)=CCC/C(C)=C/CO[C@@H]1O[C@H](CO[C@@H]2OC[C@](O)(CO)[C@H]2O)[C@@H](O)[C@H](O)[C@H]1O`, the activation in test [1] is 2.29%. In addition, the Potency result in test [2] and in test [3] was “inactive” throughout.

Take `COc1cc(C2OCC3(O)C(c4ccc(O[C@@H]5O[C@H](CO)[C@@H](O)[C@H](O)[C@H]5O)c(OC)c4)OCC23O)ccc1O` (some centres not stated): the activation in test [1] is -6.11%. The Potency entry in test [2] and in test [3] was “inactive” each time.

In the case of `O=C(O)c1cc(O[C@@H]2O[C@H](CO)[C@@H](O)[C@H](O)[C@H]2O)ccc1O`, the activation in test [1] is -3.05%. The Potency result in test [2] and in test [3] was “inactive” throughout.

With `COc1c(C)c2c(c(O)c1C/C=C(\C)CC/C=C(\C)CCC(=O)O)C(=O)OC2`, the activation in test [1] is 6.11%. Further, the Potency entry in test [2] and in test [3] was “inactive” each time.

With `C=C(C)[C@@H]1CC[C@]2(C(=O)O)CC[C@]3(C)[C@H](CCC4[C@@]5(C)CCC(=O)C(C)(C)C5C(O)C[C@]43C)C12` (some centres not stated), the activation in test [1] was 13%. In addition, the Potency result in test [2] and in test [3] was “inactive” throughout.

Turning to `N#Cc1ccc(Nc2nc(-c3ccc(O)cc3O)cs2)cc1C(F)(F)F`, the Potency in test [1] was 26.9 µM (active). Besides, the Potency entry in test [2] and in test [3] was “inactive” each time.

With `CC1=COC(OC2OC(CO)C(O)C(O)C2O)C2C(CO)CC(OC(=O)/C=C/c3ccc(O)cc3)C12` (configuration not stated), in test [1], the activation is -9.16%. Further, the Potency result in test [2] and in test [3] was “inactive” in each case.

As for `CC(C)(C)NC(=O)[C@H]1CC[C@H]2[C@@H]3CC[C@H]4NC(=O)CC[C@]4(C)[C@H]3CC[C@]12C`, in test [1], the activation is 21.7%. Moreover, the Potency result in test [2] and in test [3] was “inactive” each time.

Turning to `CC1OC(O[C@H]2[C@@H](O)C[C@@]3(C)C([C@H](O)C[C@]4(C)C3CC=C3C5CC(C)(C)CC[C@]5(C(=O)OC5OC(CO)C(O)C(O)C5OC5OCC(OC6OCC(OC7OCC(O)C(O)C7O)C(O)C6O)C(OC6OCC(O)(CO)C6O)C5O)CC[C@]34C)[C@]2(C)CO)C(O)C(O)C1O` (some centres not stated), the activation in test [1] was -6.11%. Moreover, the values for the activity change, negative = inhibition in test [2] and in test [3] were -1.36% [at 11.2 µM] and -4.53% [at 11.2 µM], respectively.

Turning to `CC(C)S(=O)(=O)NC[C@H](C)c1ccc(NC(=O)c2cc(F)cc(F)c2)cc1`, the activation in test [1] is -15%. Moreover, the Potency result in test [2] and in test [3] was “inactive” each time.
